Hit rate of the full screen: of about 52,000 compounds, about 4,300 (8.3%) were called active. Rule as the data show it: active = survival mostly below about 52% (no sharp cut-off); inactive = mostly above about 56%. Many of the other results were omitted from the sample, so actives are more common in it than they were.

The experiment deals with DeltatarO mutant. In words: growth inhibition of S. aureus wild type versus tarO mutant, primary screen, teichoic acid synthesis inhibitors, RN4220, OD600 (AID 463173). Particulars: OD600, 18 h, active compounds read low, screened at 18.75 µg/mL (by protocol).
As for `CCCCOC(=O)c1ccc(NC(=O)c2ccc3c(c2)CCN3S(=O)(=O)c2ccccc2)cc1`, the survival was 57% (inactive).
As to `O=C(NC1CC(=O)N(c2ccc(F)cc2)C1)c1ccc(S(=O)(=O)N2CCCCC2)cc1` (centres undefined), the survival was 75% (inactive).
`COc1ccc(OC)c(NC(=O)Cn2nc3c(cc2=O)CCCC3)c1`: the survival is 57% (inactive).
Under `Cc1cc(C)cc(Oc2nc3ccccn3c(=O)c2/C=C(\C#N)c2nc3ccccc3s2)c1` stands 60% (inactive).
Under `Cc1nc(SCc2cc(=O)c3cccc(F)c3[nH]2)n[nH]1` stands 94% (inactive).
Under `CC(=O)Nc1ccc(NC(=O)Cn2c(=O)ccc3cc(S(=O)(=O)N4CCC(C)CC4)ccc32)cc1` stands 84% (inactive); under `CC(=O)Nc1ccc(S(=O)(=O)N2CCC(c3nnnn3-c3ccccc3)CC2)cc1`, 76% (inactive); under `CCOC(=O)Cn1c2[n+](c3ccccc31)CC(O)CS2` (centres undefined), 72% (inactive).
Regarding `Cc1ccc(Nc2c3c(nc4nncn24)CCC3)cc1C`, the survival is 55% (inactive).
Consider `O=C(NCCc1ccccc1)c1ccc2nc(CCc3ccccc3)oc2c1`, for which the survival was 32% (active).
Under `Cc1cccc(N2CCN(C(=O)c3cccc(-n4c(C)nc5cccnc54)c3)CC2)c1C` stands 104% (inactive); under `COc1ccc(OC)c(NC(=O)CN2CCCN(Cc3ccccc3Cl)S2(=O)=O)c1`, 128% (inactive); under `CCCN1CCN(C(=O)Cn2c(-c3cccs3)cc3ccccc32)CC1`, 95% (inactive).
On to `O=S1(=O)C=C(Sc2nnnn2-c2ccccc2)c2ccccc21`, for which the survival is 4% (active).
Under `COc1ccc(CNCCSc2nnnn2-c2ccccc2)c(OC)c1` stands 49% (inactive); under `CCCOC(=O)c1c(NC(=O)c2nc3ncccn3n2)sc(C(=O)OCC)c1C`, 68% (inactive); under `Cc1ccc2c(=O)c(C(=O)c3cccc(Cl)c3)cn(CC(=O)Nc3ccc4c(c3)OCCO4)c2n1`, 80% (inactive).
As for `CCC1CCCCN1Cc1cn2c(-c3ccc(Br)cc3)nnc2s1` (centres undefined), the survival is 80% (inactive).
Next, `CNC(=O)Cc1nc2ccccc2[nH]1`: 87% (inactive).
Next, `CCOc1ccccc1CNC(=O)CCCn1nc(C)c2sc3ccccc3c2c1=O`: 85% (inactive).
As to `CCC(=O)N1CCc2cc(Br)cc(S(=O)(=O)NCCc3ccccc3Cl)c21`, the survival is 39% (active).
Under `COc1ccc(NC(=O)Cn2c(=O)n(-c3ccc(C)c(C)c3)c(=O)c3c4c(sc32)CCCCC4)cc1Cl` stands 76% (inactive); under `COC(=O)c1c(SC)nc2ccccc2c1OCc1ccc(C)cc1C`, 46% (active).
Next, `COc1ccc(NS(=O)(=O)c2nnc(NC(=O)c3ccccc3F)s2)cc1`: 72% (inactive); `CCCCNC(=O)C1CCN(c2nc3ccccc3nc2C(F)(F)F)CC1`: 115% (inactive); `CCN1CC=C2C(C1)C(c1ccc(Cl)s1)C(C#N)=C(N)C2(C#N)C#N` (centres undefined): 105% (inactive).
`Cc1ccc(S(=O)(=O)N(CC(=O)Nc2c(C)cccc2C)c2cccc(Cl)c2)cc1`: the survival is 46% (active).
As for `Cc1cccc(OCCSc2nnc(-c3cccs3)o2)c1`, the survival is 58% (inactive).
Under `CCc1nc2ccc(C(=O)NCc3ccc(N(C)C)cc3)cc2nc1CC` stands 99% (inactive); under `O=C(NCc1ccco1)C(c1ccccc1)N(CCc1ccccc1)C(=O)Cn1nnc2ccccc21` (centres undefined), 99% (inactive).
As for `CCOc1ccc(CCNC(=O)c2cc3n(n2)CCCN(Cc2ccc(C)cc2)C3=O)cc1OCC`, the survival was 112% (inactive).
Take `Cc1ccccc1-c1noc(C(C)NC(=O)c2ccco2)n1` (centres undefined): the survival was 79% (inactive).
Under `CCc1ccc(-c2nn(CC(=O)NCc3ccccc3)c3c2cnc2ccc(F)cc23)cc1` stands 92% (inactive); under `COc1ccc(CNC(=O)CN2C(=O)CCn3nc(-c4cn(C)c5ccccc45)cc32)cc1`, 96% (inactive).
Next, `CCOc1ccc(CNC(=O)CN2C(=O)CCn3nc(-c4cn(C)c5ccccc45)cc32)cc1OC`: -4% (active).
Under `CCOc1ccccc1CNC(=O)CN1C(=O)CCn2nc(-c3cn(C)c4ccccc34)cc21` stands 66% (inactive); under `CCc1ccccc1NC(=O)CSc1nnc(-c2ccc(OC)cc2)s1`, 80% (inactive); under `Cc1ccc(C(=O)Nc2ccc3nc(SCC(=O)N4CCCc5ccccc54)sc3c2)cc1`, 80% (inactive).
For `CCOc1ccc(CNc2cc(C)nc3nc(-c4cccc(C)c4)nn23)cc1OC`, the survival was 95% (inactive).
Under `CCCCN(CC)CCCNC(=O)CN1C(=O)CSc2ccc(S(=O)(=O)N3CCOCC3)cc21` stands 97% (inactive); under `Cc1ccc(NC(=O)NCC2CCN(Cc3cccc(Cl)c3)CC2)cc1Cl`, -5% (active).
Next, `O=C(NCC1CCN(Cc2cccc(Cl)c2)CC1)Nc1ccc(F)c(Cl)c1`: 55% (inactive); `Cc1ccc(CN2CCC(CNC(=O)Nc3ccccc3F)CC2)cc1`: 113% (inactive).
Under `Cc1ccc(CN2CCC(CNC(=O)Nc3cccc(Cl)c3C)C2)cc1` (centres undefined) stands 75% (inactive); under `O=C(NCC1CCN(Cc2cccc(Cl)c2)CC1)Nc1cc(Cl)ccc1Cl`, 17% (active); under `O=C(NCC1CCN(Cc2ccccc2F)CC1)Nc1ccc(F)c(Cl)c1`, 100% (inactive).
With `COc1ccc(Cn2ccnc2SCC(=O)Nc2ccc3c(c2)OCCO3)cc1`, the survival was 94% (inactive).
Next, `CCCCN(CCCC)C(=O)c1cc2c(=O)n3cccc(C)c3nc2s1`: -13% (active); `O=C(NCc1ccc(F)cc1)c1cc2c(=O)n3ccccc3nc2s1`: 140% (inactive); `CCCN(CCC)C(=O)c1cc2c(=O)n3cccc(C)c3nc2n1C`: 62% (inactive).
Next, `CCCCc1ccc(NC(=O)c2cc3c(=O)n4ccccc4nc3s2)cc1`: 89% (inactive); `CCCCN(CC)C(=O)c1cc2c(=O)n3ccccc3nc2n1C`: 50% (inactive); `Cc1cccn2c(=O)c3cc(C(=O)NC(C)C)n(C)c3nc12`: 53% (active).
Under `CCOC(=O)CNC(=O)c1cc2c(=O)n3cccc(C)c3nc2n1C` stands 102% (inactive); under `CCCCN(CC)C(=O)c1cc2c(=O)n3cccc(C)c3nc2s1`, 54% (inactive); under `CCCCN(CCCC)C(=O)c1cc2c(=O)n3ccccc3nc2s1`, 39% (active).
As to `CCCCN(CC)C(=O)c1cc2c(=O)n3cccc(C)c3nc2n1C`, the survival was 56% (active).
Under `Cc1cccn2c(=O)c3cc(C(=O)NC(C)(C)C)n(C)c3nc12` stands 61% (inactive); under `CCCN(CCC)C(=O)c1cc2c(=O)n3cccc(C)c3nc2s1`, 56% (inactive).
In the case of `Cc1cccc(N2CCN(c3nc4ccccc4c4nc(-c5ccccc5)nn34)CC2)c1C`, the survival is 92% (inactive).
`COc1ccccc1CNC(=O)c1ccc2c(c1)CCN2S(=O)(=O)c1ccc(Cl)cc1`: the survival was 82% (inactive).
Under `CCOC(=O)c1c(-c2ccccc2)csc1NC(=O)c1cc(-c2cccc(OC)c2)on1` stands 43% (active); under `COc1ccc(NC(=O)Cn2c(=O)n(Cc3ccccc3)c(=O)c3oc4ccccc4c32)cc1Cl`, 85% (inactive).
As for `CN(C)CCNC(=O)c1ccc(-n2c(-c3ccccc3)cc3c2CCCC3)cc1`, the survival is 33% (active).
`COc1ccc(NC(=O)Cn2c(SCc3ccc(C)cc3)nc3cccnc32)c(OC)c1`: the survival is 82% (inactive).
As to `COc1ccc(CCNC(=O)CCn2c(=O)c3cccn3c3ccc(F)cc32)cc1OC`, the survival was 45% (active).
Under `CCN(CC)CCOC(=O)c1ccc(NC(=O)c2cc3c(s2)-c2ccccc2OC3)cc1` stands -7% (active).
Under `COc1ccc(-n2ccnc(NCc3ccccc3OC)c2=O)cc1` stands 89% (inactive); under `COc1ccc2nc(NC(=O)c3nc(SCc4ccc(F)cc4)ncc3Cl)sc2c1`, 53% (inactive); under `Cc1cc(Cl)ccc1OCC(=O)N(Cc1sccc1C)C1CCS(=O)(=O)C1` (centres undefined), 74% (inactive).
Under `Cc1cc(C)c(NC(=O)c2nc3ccccc3nc2N2CCCCC2)c(C)c1` stands 90% (inactive); under `CCOC(=O)/C(C#N)=C\c1ccc(Br)s1`, 93% (inactive); under `O=C(CSC1=Nc2ccccc2N=C(c2ccc(F)cc2)C1)NCc1ccc(Cl)cc1`, 72% (inactive).
`COc1cc(NC(=O)Cn2ncc3c([nH]c4ccc(C)cc43)c2=O)cc(OC)c1OC`: the survival is 86% (inactive).
Regarding `Cc1cc(C)n(C(C)CC(=O)NCc2ccc(Cl)cc2)n1` (centres undefined), the survival was 69% (inactive).
Regarding `COc1ccc(-c2noc(-c3cccnc3NCc3ccco3)n2)cc1`, the survival is 98% (inactive).
Next, `Cc1ccc(-c2nnn3c2nc(NC2CCC(C)CC2)c2ccccc23)cc1` (centres undefined): -4% (active); `CCC(=O)N1c2ccccc2CC1C(=O)NCCc1ccccc1` (centres undefined): 69% (inactive); `Cc1cccc(NC(=O)CSc2nc(=O)n(CCN3CCOCC3)c3c2CCC3)c1`: 86% (inactive).
With `CCCCN(CC)C(=O)CCn1c(=O)c2cccn2c2cccnc21`, the survival was 70% (inactive).
Under `CCOc1ccccc1NC(=O)C(c1ccccc1)N1Cc2ccccc2C1=O` (centres undefined) stands 96% (inactive); under `Clc1ncnc2sc3c(c12)CCCC3`, 86% (inactive).
Next, `Cc1ccc(S(=O)(=O)c2cn(Cc3ccccc3)c3cc(N4CCCC4)c(F)cc3c2=O)cc1`: 71% (inactive).
Next, `COc1cccc(NC(=O)CSc2cc(C)c3ccccc3n2)c1`: 72% (inactive).
Regarding `Nc1no[n+]([O-])c1C(=O)NCCO`, the survival was 65% (inactive).
Under `Cc1nc(N2CCN(C(=O)c3ccco3)CC2)c2c3c(sc2n1)CC(C(C)(C)C)CC3` (centres undefined) stands 77% (inactive); under `COc1ccc(-c2nc(CS(=O)CC(=O)NCc3ccccc3Cl)c(C)o2)cc1OC` (centres undefined), 72% (inactive); under `CCCCNC(=O)c1cnn2c(C)c(Cc3c(C)cc(C)cc3C)c(C)nc12`, 102% (inactive).
For the compound `Cc1ccccc1NC(=O)C(C)Sc1nnc(-c2ccccc2C)o1` (centres undefined), the survival was 74% (inactive).

The record behind these values is PubChem BioAssay AID463173 (ICCB-Longwood Screening Facility, Harvard Medical School, 2010).
